Experimental findings from PubChem BioAssay (Tox21) are described below.

Inconclusive results are not listed. Entries that show only a call come without a potency. Active and inactive are the calls of the source. Calls follow the shape of the dose curve; as a rule, active = well fitted cell-killing curve with a large enough effect in the repeat runs; inconclusive = weak or mixed curves, or effect the other way; inactive = flat fitted curve, though single readings scatter.
Potency is read from the fitted curve at half-maximal effect.

A short description of this assay: qHTS RealTime-Glo MT Cell Viability Assay in HEK293 cells - 32 hour (AID 1224868). Also: nearly all actives have a fitted effect of over 50% in size. The conditions noted are these: RealTime-Glo luminescence; series mostly up to 76.8 µM. From the text: National Center for Advancing Translational Sciences [NCATS]
NIH Chemical Genomics Center [NCGC]
U.S. Environmental Protection Agency [EPA]
National Institutes of Environmental Health Sciences [NIEHS]
National Toxicology Program [NTP]
U.S. Food and Drug Administration [FDA]
Measure of cell viability is critical in the cell-base assay. Analysis of cell viability is necessary for the characterization of cell responses to cytotoxic drugs and environmental stress. A RealTime-Glo MT Cell Viability Assay to monitor cell viability in real time of continues cell culture during 40 hours of compound treatment was used to screen Tox21 10K library compounds in Hek293 cells. The RealTime-Glo MT Cell Viability Assay is a nonlytic, homogeneous, bioluminescent method to measure cell viability in real time using a simple, plate-based method. The assay involves adding NanoLuc luciferase and a cell-permeant prosubstrate to cells in culture. Viable cells reduce the proprietary prosubstrate to generate a substrate for NanoLuc luciferase. This substrate diffuses from cells into the surrounding culture medium, where it is rapidly used by the NanoLuc Enzyme to produce a luminescent signal. The signal correlates with the number of viable cells, making the assay well suited for cytotoxicity studies.
Tox21 Assay Protocol Summary:
The mixture of Hek293 cell suspension and reagents were dispensed at 600cells/6 ul/well in 1536-well tissue culture treated black solid bottom plates using a Multidrop dispenser. After the assay plates were incubated at a 37 C/5% CO2 incubator for 5 hours, 23 nL of compounds dissolved in DMSO, positive and negative controls was transferred to the assay plate by a pintool work station. The plates were incubated at 37 C for 40 hours. The luminescence intensity were measured at 0h, 8h, 16h, 24h, 32h and 40h time points using ViewLux plate reader during compound treatment.
Turning to `CC(C)(C)c1ccc(CSc2cnn(C(C)(C)C)c(=O)c2Cl)cc1`, the Potency was 0.011 µM (active).

Take `Nc1ccc(Sc2ccc(N)cc2)cc1`: the Potency result is “inactive”. For `O=C(Nc1ccc2[nH]ccc2c1)c1cc2cc(F)ccc2n1Cc1cccc(F)c1` the value was “inactive”; for `Oc1ccc(C2(c3ccc(O)cc3)c3ccccc3-c3ccccc32)cc1`, 43.6 µM (active); for `Fc1cccc(Cl)c1CCl`, “inactive”. For `Cc1ccc(CCl)cc1` the value was “inactive”; for `O=C1c2ccccc2C(=O)C1C(=O)C(c1ccccc1)c1ccc(Cl)cc1` (stereo not given), “inactive”; for `c1ccc2cc3c(cc2c1)-c1cccc2cccc-3c12`, “inactive”. With `CC(c1ccc(O)cc1)c1ccc(O)cc1`, the Potency was 45.9 µM (active). With `COS(=O)(=O)c1ccc(C)cc1`, the Potency entry is “inactive”. For `C[C@]12Cc3nonc3C[C@@H]1CC[C@@H]1[C@@H]2CC[C@@]2(C)[C@H]1CC[C@]2(C)O` the value was 21.3 µM (active); for `OC(Cc1ccccc1Cl)(Cn1cncn1)C1(Cl)CC1` (stereo not given), 49 µM (active); for `CCC(C)c1cc([N+](=O)[O-])cc([N+](=O)[O-])c1OC(=O)C=C(C)C` (stereo not given), 21.9 µM (active).

On to `ClC1=C(Cl)[C@]2(Cl)[C@@H]3[C@@H]4C[C@@H]([C@H]5O[C@@H]45)[C@@H]3[C@@]1(Cl)C2(Cl)Cl`, for which the Potency is 21.9 µM (active). Regarding `FC(F)(F)c1cccc(C2=CCN(CCc3ccc4ccccc4c3)CC2)c1`, the Potency entry is “inactive”.

Regarding `CC(=O)OC1(c2ccccc2)CCN(CCc2ccccc2)CC1`, the Potency is 31.6 µM (active). For the molecule `Clc1ccc(-c2ccccc2)cc1`, the Potency entry is “inactive”. In the case of `COC12CC[C@@]3(C[C@@H]1C(C)(O)C(C)(C)C)[C@H]1Cc4ccc(O)c5c4[C@@]3(CCN1CC1CC1)[C@H]2O5` (stereo not given in full), the Potency was 24.4 µM (active). With `ClC1=C(Cl)C2(Cl)C3C(Cl)C(Cl)CC3C1(Cl)C2(Cl)Cl` (stereo not given), the Potency was 48.8 µM (active). With `CCOC(=O)CC(=O)CCl` the figure was 43.6 µM (active). For `N#C/C=C/c1ccccc1` the value was “inactive”. With `O=c1ssc(Cl)c1Cl` the figure was 15.5 µM (active); with `ClC(Cl)=C(Cl)Cl`, “inactive”; with `CCS(=O)(=O)c1cccnc1S(=O)(=O)NC(=O)Nc1nc(OC)cc(OC)n1`, “inactive”.

For the molecule `C[As+](C)(C)CC(=O)[O-]`, the Potency result is “inactive”. With `CC(Cc1ccc(C(C)(C)C)cc1)CN1C[C@@H](C)O[C@@H](C)C1` (stereo not given in full), the Potency result is “inactive”.

Regarding `COP(N)(=S)OC`, the Potency result was “inactive”.

For the molecule `CN(C)S(=O)(=O)N(SC(F)(Cl)Cl)c1ccccc1`, the Potency was 3.89 µM (active). Consider `CCCCCCCCCCCCCC[P+](CCCCCC)(CCCCCC)CCCCCC` (tested in a mixture with another compound), for which the Potency was 4.9 µM (active). `Fc1ccc(Oc2ccnc3cc(Cl)cc(Cl)c23)cc1`: the Potency was 11 µM (active). Turning to `C=CCOC(N)=O`, the Potency result was “inactive”.

As for `CCCCCCCCCCBr`, the Potency result was “inactive”.

In the case of `CC(=O)/C=C/c1ccc2c(c1)OCO2`, the Potency result is “inactive”. With `NC(=O)CCl` the entry was “inactive”; with `CCN(CC)c1c([N+](=O)[O-])cc(C(F)(F)F)c(N)c1[N+](=O)[O-]`, 19.5 µM (active). Turning to `CCCCN(CCCC)C(=S)[S-].CCCCN(CCCC)C(=S)[S-].[Zn+2]`, the Potency is 11 µM (active).

Consider `Oc1ccccc1Br`, for which the Potency result is “inactive”.

As to `O=[N+]([O-])c1ccc(Oc2ccc(C(F)(F)F)cc2[N+](=O)[O-])cc1`, the Potency was 19.5 µM (active). With `Clc1ccc(CO/N=C(\Cn2ccnc2)c2ccc(Cl)cc2Cl)c(Cl)c1`, the Potency is 21.3 µM (active).

As for `COc1cccc2c1C(=O)c1c(O)c3c(c(O)c1C2=O)C[C@@](O)(C(=O)CO)CC3OC1CC(N2CCOC(OC)C2)C(O)C(C)O1` (stereo not given in full), the Potency was 0.0301 µM (active).
